# Test results taken from PubChem BioAssay.
# Unmarked numbers belong to inactive results. For part of these data: Entries with a potency or affinity are not part of this list. The source made the active and inactive calls. Unless noted, how the calls were made is not given here.
# Legend:
# [1] = antimalarial activity against Dd2 strain (AID 2302;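 active means growth inhibition above 50% at the single 2 µM test dose, taken to imply half-maximal potency below 2 µM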;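 further: 0% = DMSO untreated growth and 100% = chloroquine plus artemisinin killed control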); settings: P. falciparum Dd2 in RBCs, LDH growth readout, 72 h; at 2 µM; stronger effect = higher value
# [2] = HepG2 cytotoxicity, primary screen, cytotoxicity control for P. falciparum antimalarial project, cell-based, ATP luminescence (AID 2303;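 active means inhibition above 50%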;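 further: 0% = DMSO wells and 100% = digitonin-killed cells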); settings: HepG2 viability, 24-48 h, at 10 µM, stronger effect = higher value
# [3] = biological target: L-lactate dehydrogenase (Plasmodium falciparum (isolate CDC / Honduras)) (UniProt Q27743); assay: PfLDH activity inhibition – cell lysate, 3D7 strain, counter-screen for P. falciparum growth inhibition project (AID 2304);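 further: 0% = vehicle and 100% = reference inhibitor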; settings: P. falciparum 3D7 crude extract, LDH APAD/NBT absorbance; at 2 µM; stronger effect = higher value
# L-lactate dehydrogenase (Plasmodium falciparum (isolate CDC / Honduras)), sequence (Q27743 whole entry, looked up): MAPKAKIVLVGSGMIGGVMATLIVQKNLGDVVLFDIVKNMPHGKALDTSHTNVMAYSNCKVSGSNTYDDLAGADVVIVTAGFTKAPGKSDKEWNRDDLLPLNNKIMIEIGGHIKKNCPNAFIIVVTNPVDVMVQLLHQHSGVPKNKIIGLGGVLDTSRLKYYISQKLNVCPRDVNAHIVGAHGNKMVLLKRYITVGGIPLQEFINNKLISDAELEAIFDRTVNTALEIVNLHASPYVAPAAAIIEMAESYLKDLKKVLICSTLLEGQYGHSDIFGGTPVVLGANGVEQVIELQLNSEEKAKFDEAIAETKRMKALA
# [4] = inhibition of 3D7 malaria parasite growth – strain 3D7 (AID 2306);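 further: 0% = DMSO wells and 100% = chloroquine plus artemisinin control wells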; settings: P. falciparum 3D7 erythrocytic growth, LDH absorbance, 72 h; at 2 µM; stronger effect = higher value
# [5] = biological target: Calcium-dependent protein kinase 1 (Plasmodium falciparum (isolate 3D7)) (UniProt P62344); assay: PfCDPK1 kinase inhibitors, biochemical, TCAMS library (AID 1159585; cut-off not given, nearly all actives have IC50 up to about 0.98 µM;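 further: inhibitors leave more ATP so luminescence rises with inhibition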); settings: recombinant PfCDPK1, Kinase-Glo ATP depletion luminescence
# Calcium-dependent protein kinase 1 (Plasmodium falciparum (isolate 3D7)), sequence (P62344 whole entry, looked up): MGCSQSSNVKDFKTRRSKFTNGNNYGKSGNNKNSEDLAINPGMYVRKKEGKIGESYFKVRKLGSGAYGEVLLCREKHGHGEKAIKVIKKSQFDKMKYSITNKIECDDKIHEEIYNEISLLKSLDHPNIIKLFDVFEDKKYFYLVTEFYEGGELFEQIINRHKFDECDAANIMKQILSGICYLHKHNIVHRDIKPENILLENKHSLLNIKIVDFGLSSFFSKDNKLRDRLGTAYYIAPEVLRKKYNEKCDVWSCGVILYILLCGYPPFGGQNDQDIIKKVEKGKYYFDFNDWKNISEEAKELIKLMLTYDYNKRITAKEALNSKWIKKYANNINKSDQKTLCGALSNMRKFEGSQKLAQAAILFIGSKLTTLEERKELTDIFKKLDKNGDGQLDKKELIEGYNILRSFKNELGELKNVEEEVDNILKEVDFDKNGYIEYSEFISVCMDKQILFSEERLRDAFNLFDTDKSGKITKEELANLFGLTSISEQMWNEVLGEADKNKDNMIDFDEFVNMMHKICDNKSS
# [6] = biological target: Plasmodium falciparum protein kinase 6 (PK6, PF3D7_1337100) (UniProt Q8IDW1); assay: PfPK6 kinase inhibitors, biochemical, TCAMS library (AID 1159586); settings: recombinant PfPK6, Kinase-Glo ATP depletion luminescence
# Plasmodium falciparum protein kinase 6 (PK6, PF3D7_1337100), sequence (Q8IDW1 1-305): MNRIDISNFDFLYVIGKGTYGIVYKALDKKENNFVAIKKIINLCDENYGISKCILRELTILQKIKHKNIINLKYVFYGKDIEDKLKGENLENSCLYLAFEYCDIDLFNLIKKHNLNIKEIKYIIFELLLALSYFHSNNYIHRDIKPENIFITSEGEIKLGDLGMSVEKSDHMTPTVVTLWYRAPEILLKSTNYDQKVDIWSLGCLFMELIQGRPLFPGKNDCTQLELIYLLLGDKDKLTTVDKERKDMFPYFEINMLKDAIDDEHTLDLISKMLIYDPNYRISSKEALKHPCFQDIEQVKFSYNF
# [7] = biological target: Protein kinase 7 (PK7), Plasmodium falciparum 3D7 (PF3D7_0213400) (UniProt Q7YTF7); assay: inhibition of Plasmodium PK7 catalytic activity – biochemical, TCAMS antimalarial set, Kinase-Glo luminescence (AID 1159587); settings: recombinant PfPK7, Kinase-Glo ATP depletion luminescence
# Protein kinase 7 (PK7), Plasmodium falciparum 3D7 (PF3D7_0213400), sequence (Q7YTF7 1-343): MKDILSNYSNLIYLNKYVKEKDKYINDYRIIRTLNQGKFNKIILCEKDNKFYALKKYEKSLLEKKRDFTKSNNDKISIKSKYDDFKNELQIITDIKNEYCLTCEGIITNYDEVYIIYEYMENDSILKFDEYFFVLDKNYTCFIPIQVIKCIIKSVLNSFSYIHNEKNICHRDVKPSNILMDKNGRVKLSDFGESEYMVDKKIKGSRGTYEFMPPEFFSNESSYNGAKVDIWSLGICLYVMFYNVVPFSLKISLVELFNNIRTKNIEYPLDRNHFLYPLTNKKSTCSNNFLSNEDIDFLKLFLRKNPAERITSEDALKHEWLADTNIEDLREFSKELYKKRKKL
# [8] = biological target: Calcium-dependent protein kinase 4 (Plasmodium falciparum (isolate 3D7)) (UniProt Q8IBS5); assay: PfCDPK4 kinase inhibitors, biochemical, TCAMS library (AID 1159588; cut-off not given, nearly all actives have IC50 up to about 0.91 µM); settings: recombinant PfCDPK4, Kinase-Glo ATP depletion luminescence
# Calcium-dependent protein kinase 4 (Plasmodium falciparum (isolate 3D7)), sequence (Q8IBS5 whole entry, looked up): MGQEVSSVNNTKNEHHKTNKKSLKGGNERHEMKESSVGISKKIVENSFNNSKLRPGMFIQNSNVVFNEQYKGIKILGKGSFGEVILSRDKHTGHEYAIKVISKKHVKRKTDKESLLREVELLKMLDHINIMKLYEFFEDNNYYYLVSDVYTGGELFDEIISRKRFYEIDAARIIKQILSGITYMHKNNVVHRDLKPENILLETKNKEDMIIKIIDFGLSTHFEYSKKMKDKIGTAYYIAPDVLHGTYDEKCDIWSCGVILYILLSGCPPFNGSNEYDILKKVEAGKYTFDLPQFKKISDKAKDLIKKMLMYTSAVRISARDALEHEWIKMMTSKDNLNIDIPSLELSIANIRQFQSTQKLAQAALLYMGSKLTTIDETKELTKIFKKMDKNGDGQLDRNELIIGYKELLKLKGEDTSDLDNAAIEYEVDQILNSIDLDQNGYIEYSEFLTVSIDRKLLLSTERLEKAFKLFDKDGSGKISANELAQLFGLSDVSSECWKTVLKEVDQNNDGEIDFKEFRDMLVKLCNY
Compound,growth inhibition [1],inhibition [2],inhibition [3] [%],growth inhibition [4],outcome [5],outcome [6],outcome [7],outcome [8]
Cc1cc(CNCCCCCCNCc2ccc(Cl)cc2)ccc1O,0%,23%,-2,96% (active),inactive,inactive,inactive,inactive
COc1ccc(CN2CCCN(Cc3cccc(NC(=O)c4cc5ccccc5s4)c3)CC2)cc1,32%,32%,5,94% (active),inactive,inactive,inactive,inactive
CCCNCc1ccc(-c2ccc(CN(Cc3cnc(C)cn3)C(=O)/C=C/c3ccccc3C)cc2)nc1,15%,7%,5,95% (active),inactive,inactive,inactive,inactive
CCC1CCCCN1S(=O)(=O)c1ccc(NC(=O)c2cc(C)on2)cc1 (stereo not drawn),53% (active),0%,0,86% (active),inactive,inactive,inactive,inactive
CC(CN(C)C)C(=O)Nc1cccc(-c2ccc(-c3nc4ccccc4[nH]3)cc2)c1 (stereo not drawn),25%,1%,-8,98% (active),inactive,inactive,inactive,inactive
CC(C)(C)c1ccc2nc(-c3ccc(/C=C/C(=O)NCc4cccc(C(F)(F)F)c4)cc3)[nH]c2c1,11%,31%,-16,93% (active),inactive,inactive,inactive,inactive
Cc1nc2ccccc2n1C1C[C@H]2CC[C@@H](C1)N2CCCC1(c2ccccc2)CCN(C(=O)OCc2ccccc2)CC1 (stereo partly drawn),29%,46%,-4,90% (active),inactive,inactive,inactive,inactive
CCNc1cc(C(=O)N[C@@H](Cc2ccccc2)[C@H](O)CNC(C)CC(C)C)c(F)c(N2CCCCS2(=O)=O)c1 (stereo partly drawn),66% (active),6%,4,95% (active),inactive,inactive,inactive,inactive
O=S(=O)(Nc1ccc(CCN2CCCCC2CCN2CCCC2)cc1)c1ccc(-c2ccccc2)cc1 (stereo not drawn),18%,18%,-1,98% (active),inactive,inactive,inactive,inactive
CCCCCCN1CCCN(Cc2ccc(C(=O)Nc3ccc(F)c(F)c3)cc2)CC1,48%,50% (active),-8,84% (active),inactive,inactive,inactive,inactive
CCCCc1ccc(C(=O)NC2CCN(C[C@H](O)c3ccnc4ccc(OC)cc34)CC2)cc1,22%,24%,-1,91% (active),inactive,inactive,inactive,inactive
CCSc1ccc(C)cc1CON1C(N)=NC(N)=NC1(C)C,96% (active),66% (active),0,94% (active),inactive,inactive,inactive,inactive
COc1ccc2ncc(F)c(CCN3CCC[C@H](CNCc4ccc5c(n4)NC(=O)CS5)C3)c2n1,34%,16%,3,96% (active),inactive,inactive,inactive,inactive
CCN(CC)CCN(Cc1ccc(-c2ccc(C(F)(F)F)cc2)cc1)C(=O)Cn1c(CCc2cccc(F)c2F)nc(=O)c2ccc(C)cc21,58% (active),39%,-2,99% (active),inactive,inactive,inactive,inactive
COc1cc2nc(NCc3cccc(CNC(=O)c4ccc(-c5ccc(C(C)=O)cc5)cc4)c3)nc(N)c2cc1OC,72% (active),32%,-2,100% (active),inactive,inactive,inactive,inactive
Cn1nc(-c2ccc(CNC3CCc4ccccc43)cc2)c2cnc(NCCN3CCCC3)nc21 (stereo not drawn),17%,21%,-2,99% (active),inactive,inactive,inactive,inactive
O=S(=O)(c1ccc(OCc2ccc(Cl)cc2)cc1)c1cc2c(c(-c3ccc(F)cc3)c1)CCN(CC1CC1)CC2,14%,-5%,-5,84% (active),inactive,inactive,inactive,inactive
Cc1cnc(Nc2ccccc2)nc1N[C@@H](CCCN)C(=O)Nc1ccccc1,0%,-2%,-1,101% (active),inactive,inactive,inactive,inactive

Compound,growth inhibition [1],inhibition [2],inhibition [3] [%],growth inhibition [4],outcome [5],outcome [6],outcome [7],outcome [8]
COc1ccc2ncc(C#N)c(CCN3CCC(NCc4cnc5c(c4)OCCO5)CC3)c2n1,24%,3%,-3,91% (active),inactive,inactive,inactive,inactive
Cc1ccc(C(C#N)c2ccc3c(C(F)(F)F)cc(C(F)(F)F)nc3n2)cc1 (stereo not drawn),36%,14%,2,96% (active),inactive,inactive,inactive,inactive
CCN(CC)c1ccccc1CNC(=O)c1cc(Cl)c(N)cc1OC,94% (active),6%,-1,97% (active),inactive,inactive,inactive,inactive
O=C(Cn1c(CCc2cccc(F)c2F)nc(=O)c2ccccc21)N(CCCN1CCCC1)Cc1ccc(-c2ccc(C(F)(F)F)cc2)cc1,80% (active),54% (active),4,101% (active),inactive,inactive,inactive,inactive
O=C(Nc1ccccc1)c1cnc[nH]1,-1%,-7%,1,92% (active),inactive,inactive,inactive,inactive
CCOc1ccc2nc(C)cc(NN=Cc3cccnc3)c2c1,100% (active),18%,1,102% (active),inactive,inactive,inactive,inactive
Cc1ccccc1C1CCN(C2CCC(NC(=O)/C=C/c3ccc(F)c(F)c3)CC2)CC1 (stereo not drawn),7%,34%,-1,93% (active),inactive,inactive,inactive,inactive
COc1cc(Cc2cnc(N)nc2N)cc(OC)c1OCCNC(=O)[C@@H](N)CCC(=O)O,-4%,-1%,-6,96% (active),inactive,inactive,inactive,inactive
C[C@H](Cc1ccc(OCCCCCCOc2ccc(C[C@@H](C)NC(=O)[C@H](O)c3cccc(Cl)c3)cc2)cc1)NC[C@H](O)c1cccc(Cl)c1,99% (active),39%,-3,99% (active),inactive,inactive,inactive,inactive
COc1ccc(Cn2c(N3CCN(S(=O)(=O)c4ccc(OC)cc4)CC3)nc3c2c(=O)n(CC2CC2)c(=O)n3CC2CC2)cc1,39%,-12%,-3,92% (active),inactive,inactive,inactive,inactive
CC1(C)N=C(N)N=C(N)N1OCC1CCCCC1,97% (active),67% (active),4,94% (active),inactive,inactive,inactive,inactive
O=C(/C=C/c1cccc(OC(F)(F)F)c1)NCCCCCN1CCC(c2c[nH]c3ccccc23)CC1,13%,27%,-6,93% (active),inactive,inactive,inactive,inactive
CN1CCC(Oc2cc(CN3CC[C@H](NC(=O)c4ccc(Cl)c(Cl)c4)C3)ccc2I)C1 (stereo partly drawn),24%,68% (active),1,97% (active),inactive,inactive,inactive,inactive
COc1cccc(COCC(O)CN(CCc2ccccn2)C(=O)c2ccccc2F)c1 (stereo not drawn),30%,61% (active),-1,97% (active),inactive,inactive,inactive,inactive
CCN1CCN(c2cc(C)c3cc(NC(=O)c4ccc(N(CC)CC)cc4)ccc3n2)CC1,41%,38%,1,95% (active),inactive,inactive,inactive,inactive
CC(CN(C)C)C(=O)Nc1cccc(-c2ccc(-c3nc4ccccc4[nH]3)s2)c1 (stereo not drawn),47%,13%,7,100% (active),inactive,inactive,inactive,inactive
CN(CCN(C)C(=O)NCc1ccccc1)C(=O)NCc1ccccc1,0%,2%,1,101% (active),inactive,inactive,inactive,inactive
Cc1ccc(Nc2nc(NN=Cc3cc4c(cc3Br)OCO4)nc(Nc3ccc([N+](=O)[O-])cc3)n2)cc1C,89% (active),23%,-2,100% (active),inactive,inactive,inactive,inactive
